{"source": "PubChem BioAssay AID488890", "about": "(Southern Research Specialized Biocontainment Screening …, 2010)", "note": "Screen size: about 320,000 compounds; about 1,300 (0.41%) were called active. Another 3% or so got no clear call; they are omitted. How the calls were made is not given here. The list is a sample of the results. Measured potencies and affinities stand elsewhere."}
{"test": "growth inhibition of non-replicating M. tuberculosis (AID 488890);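 further: plate controls were DMSO cells for no effect and high antibiotic wells for full effect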", "conditions": "Mycobacterium tuberculosis non-replicating, at 25 µM, stronger effect = higher value", "units": {"inhibition": "%"}}
{"smiles": "CCOc1ccc2oc(C(=O)OCC(=O)NCc3ccc(OC)cc3)c(C)c2c1", "inhibition": 26.4}
{"smiles": "Cc1nn(C2CCS(=O)(=O)C2)c(Cl)c1/C=C/C(=O)OCC(=O)Nc1ccc2c(c1)OCO2", "note": "(configuration not stated)", "inhibition": 3.18}
{"smiles": "O=C(c1cnn2c(C(F)(F)F)cc(-c3ccccc3)nc12)N1CCCCC1c1cccnc1", "note": "(configuration not stated)", "inhibition": 22.6}
{"smiles": "Nc1ccc(-c2nc3ncccc3o2)c(O)c1", "inhibition": 8.78}
{"smiles": "O=C1OC(Oc2ccccc2)(c2ccccc2)c2ccccc21", "note": "(configuration not stated)", "inhibition": -1.31}
{"smiles": "COc1ccccc1COCC(O)CNCCc1ccc(C(F)(F)F)cc1", "note": "(configuration not stated)", "inhibition": 67.5}
{"smiles": "OC(CNCc1ccccc1F)COc1cccc2ccccc12", "note": "(configuration not stated)", "inhibition": 29.3}
{"smiles": "COc1ccc(CCNCC(O)COc2cccc(Br)c2)cc1", "note": "(configuration not stated)", "inhibition": 45.7}
{"smiles": "OC(CNCCc1ccccc1)COc1ccc(OCC(O)CNCCc2ccccc2)cc1", "note": "(configuration not stated)", "inhibition": 59.6}
{"smiles": "O=c1c2ccccc2nc(/C=C/c2ccc(F)cc2)n1-c1ccccn1", "inhibition": -7.61}
{"smiles": "Cc1ccnc(NC(=O)c2ccccc2NC(=O)c2ccccc2)c1", "inhibition": 7.95}
{"smiles": "OCCCn1c(CCNc2nc(-c3ccc(F)cc3)cs2)nc2cc(C(F)(F)F)ccc21", "inhibition": 26.8}
{"smiles": "CN(C)CCOc1ccc2ccccc2c1", "inhibition": -16.7}
{"smiles": "c1ccc2cc(OCCOCCOc3ccc4ccccc4c3)ccc2c1", "inhibition": -3.69}
{"smiles": "COC(C(=O)Nc1ccc(S(=O)(=O)Nc2ccc(F)cc2)cc1)c1ccccc1", "note": "(configuration not stated)", "inhibition": 30.9}
{"smiles": "CCOc1ccc(C(C(=O)NCC2CCCO2)N(C(=O)c2snc(C(N)=O)c2N)c2cccc(F)c2)cc1", "note": "(configuration not stated)", "inhibition": 3.71}
{"smiles": "COc1ccc(CC(=O)NNC(=O)c2cnccn2)cc1", "inhibition": -6.37}
{"smiles": "COc1ccc(CC(=O)NNC(=O)COc2ccc(Br)cc2C)cc1OC", "inhibition": -13.1}
{"smiles": "Cc1ccc(C(=O)NNC(=O)COc2ccc(Cl)cc2C)o1", "inhibition": -11.3}
{"smiles": "Cc1cc(Cl)ccc1OCC(=O)NNC(=O)c1cccnc1", "inhibition": -9.52}
{"smiles": "O=C(NCCNC(=O)c1cnccn1)c1ccc(Cl)c(Cl)c1", "inhibition": 5.99}
{"smiles": "O=C(NCCCNC(=O)c1cnccn1)c1ccc(Cl)c(Cl)c1", "inhibition": -0.84}
{"smiles": "CCc1ccc(OCC(=O)NCCN(C)C)c(Br)c1", "inhibition": 5.23}
{"smiles": "COc1ccccc1OCC(=O)NNC(=O)c1cnccn1", "inhibition": 3.6}
{"smiles": "Cn1nc(C(=O)N2CCOCC2)c2ccccc2c1=O", "inhibition": -8.35}
{"smiles": "O=C(COc1ccccc1-c1ccccc1)c1ccccc1", "inhibition": 50.1}
{"smiles": "COc1cc([C@@H]2CC=C(C(=O)O)[C@H](c3ccccc3)N2S(=O)(=O)c2ccc(C)cc2)cc(OC)c1OC", "inhibition": 12.5}
{"smiles": "CCN(CC)C(=O)[C@H]1CC(CC(=O)NCCCOC)C(=O)N2CCc3c([nH]c4ccccc34)[C@]12C", "note": "(some centres not stated)", "inhibition": -1.9}
{"smiles": "CC(=O)N1CCN(c2ccccc2NC(=O)COc2cc(C)ccc2C(C)C)CC1", "inhibition": 34.3}
{"smiles": "CCOc1ccc(NC(=O)CCCN2C(=O)C(c3ccccc3)Oc3cccnc32)cc1", "note": "(configuration not stated)", "inhibition": 3.12}
{"smiles": "CC1(C)CC(=O)c2c(Cc3ccccc3)noc2C1", "inhibition": 3.41}
{"smiles": "CCN(CC)CCn1c2c(c(SCC(=O)NCc3ccccc3)nc1=O)CCC2", "inhibition": 8.95}
{"smiles": "Cc1ccc(S(=O)(=O)NCC(=O)NCC(=O)N(C)Cc2ccc3ccccc3c2)cc1C", "inhibition": 31.9}
{"smiles": "Cc1cc(Br)ccc1OCC(=O)NNC(=O)CCc1ccccc1", "inhibition": 29}
{"smiles": "CCc1ccc(OCC(=O)NC(=S)Nc2ccc(F)cc2)c(Br)c1", "inhibition": 9.95}
{"smiles": "O=C(COc1ccc(Cl)cc1Br)Nc1ccncc1", "inhibition": 69.3}
{"smiles": "Cc1cc(Br)ccc1OCC(=O)NNC(=O)Cc1ccccc1", "inhibition": -15.6}
{"smiles": "CCCc1nc2oc3c(NCCOCCO)ncnc3c2c2c1COC(C)(C)C2", "inhibition": -8.1}
{"smiles": "CCCN(CC(=O)Nc1ccc(F)c(F)c1F)CC(=O)Nc1c(C)n(C)n(-c2ccccc2)c1=O", "inhibition": 37.8}
{"smiles": "COc1ccccc1-n1nnnc1SCC(=O)NC1CCCCC1", "inhibition": 2.38}
{"smiles": "Cc1[nH]c(C)c(S(=O)(=O)Nc2cccc(Cl)c2C)c1C(=O)N1CCCC1", "inhibition": 6.67}
{"smiles": "Cc1ccsc1/C=N/NC(=O)CN1CCN(Cc2ccccc2)CC1", "inhibition": -0.88}
{"smiles": "O=C(NCC1CCCO1)NC12CC3CC(CC(C3)C1)C2", "note": "(configuration not stated)", "inhibition": -2.4}
{"smiles": "COC(=O)N/N=C/c1ccc([N+](=O)[O-])o1", "inhibition": 70.7}
{"smiles": "Cc1cc(C)cc(OCC(=O)N/N=C/c2ccco2)c1", "inhibition": 9.16}
{"smiles": "COc1ccc(C(=O)NCC(=O)N/N=C/c2ccc(C)o2)cc1OC", "inhibition": 24.5}
{"smiles": "O=C(COc1ccccc1[N+](=O)[O-])N/N=C/C=C/c1ccco1", "inhibition": 12.5}
{"smiles": "COc1ccc(C(=O)NCC(=O)N/N=C/c2ccco2)cc1OC", "inhibition": -11.6}
{"smiles": "Cc1ccccc1OCC(=O)N/N=C/C=C/c1ccccc1", "inhibition": -6.11}
{"smiles": "CCCCCC(=O)N/N=C/c1ccc([N+](=O)[O-])o1", "inhibition": 73.3}
{"smiles": "CCOC(=O)N/N=C\\c1ccc([N+](=O)[O-])o1", "inhibition": 59.1}
{"smiles": "COc1ccc(CN2CCNC(=O)C2CC(=O)N(C)Cc2nccn2C)cc1OC", "note": "(configuration not stated)", "inhibition": -4.39}
{"smiles": "NS(=O)(=O)c1ccc(CNC(=O)c2ccc3c(c2)OCO3)cc1", "inhibition": -8.29}
{"smiles": "CC1CCC2C(=O)N(c3cccc(C(=O)Nc4ccc(F)cc4)c3)C(=O)C2C1", "note": "(configuration not stated)", "inhibition": 0.0133}
{"smiles": "Cc1cc(C)c[n+](CC(=O)c2ccc(C)c([N+](=O)[O-])c2)c1", "inhibition": 11.3}
{"smiles": "COc1ccc(Cl)cc1NC(=O)CN(C)C(=O)/C=C/c1ccco1", "inhibition": 25.2}
{"smiles": "CCc1nc2ccccc2n1CC(=O)N1CCN(S(=O)(=O)c2cccc(C(F)(F)F)c2)CC1", "inhibition": 11.4}
{"smiles": "Cc1ccc(NC(=O)C2CCN(C(=O)c3ccc(Cl)cc3)CC2)nc1", "inhibition": 11.3}
{"smiles": "C/C(=N\\Nc1ccc(Cl)cc1)c1ccncc1", "inhibition": 31.7}
{"smiles": "CCCC(=O)Nc1ccc(C(=O)N/N=C/c2ccc([N+](=O)[O-])o2)cc1", "inhibition": 77.6}
{"smiles": "Cc1ccccc1OCC(=O)N/N=C/c1ccc([N+](=O)[O-])o1", "inhibition": 78.1}
{"smiles": "Cc1ccc(NC(=O)CCC(=O)N/N=C/c2ccc([N+](=O)[O-])o2)cc1C", "inhibition": 8.35}
{"smiles": "CCCOc1ccc(CCC(=O)N/N=C/c2ccncc2)cc1", "inhibition": 25.7}
{"smiles": "Cc1ccc(OCC(=O)N/N=C/c2ccco2)cc1", "inhibition": 36.5}
{"smiles": "CCCOc1ccc(CCC(=O)N/N=C/c2ccco2)cc1", "inhibition": 64.4}
{"smiles": "O=S(=O)(Nc1ccc(Nc2ccccc2)cc1)c1ccc(F)cc1", "inhibition": 45.8}
{"smiles": "O=C(COC(=O)c1ccc2ncsc2c1)NCc1ccccc1Cl", "inhibition": 19.4}
{"smiles": "CC(=O)Nc1ccc(S(=O)(=O)N2CCSC2C(=O)O)cc1", "note": "(configuration not stated)", "inhibition": 1.73}
{"smiles": "CCN(CC)S(=O)(=O)c1ccc(Oc2ccccc2)cc1", "inhibition": 30.3}
{"smiles": "COc1ccc2c(Cl)c(C(=O)N/N=C/c3c(C)[nH]c4ccccc34)sc2c1", "inhibition": -5.52}
{"smiles": "CC(C)C(c1nnnn1Cc1ccccc1)N1CCc2ccccc2C1", "note": "(configuration not stated)", "inhibition": 11}
{"smiles": "Cc1cccc(N2C(=O)/C(=C/c3ccccn3)SC2=S)c1", "inhibition": 0.34}
{"smiles": "Cc1ccc(C)c2[nH]c(=O)c(CCNC(=O)c3ccc(Br)o3)cc12", "inhibition": -3.61}
{"smiles": "COc1ccc(CCNC(=O)COc2ccc(-c3ccc(C)cc3)cc2)cc1OC", "inhibition": 25.9}
{"smiles": "O=C(Nc1ccc(Cl)c(Cl)c1)Nc1ccc(Br)cc1F", "inhibition": 75.2}
{"smiles": "O=[N+]([O-])c1ccc(-n2nnnc2-c2ccccc2)cc1", "inhibition": -9.53}
{"smiles": "O=[N+]([O-])c1cccc(-c2nnnn2-c2cccc(F)c2)c1", "inhibition": -0.82}
{"smiles": "CC(C)[C@H](NC(=O)C1CCN(S(=O)(=O)c2ccc(F)cc2)CC1)C(=O)NCc1ccco1", "inhibition": 8.72}
{"smiles": "COc1cc(OC)cc(C(=O)N[C@H](C(=O)OCC(N)=O)C(C)C)c1", "inhibition": -12.8}
{"smiles": "CCNC(=O)N(C)C[C@H]1N[C@@](C)(C(=O)OC)[C@H]2C(=O)N(C)C(=O)[C@@H]12", "inhibition": 2.38}
{"smiles": "CNC(=S)NNc1nc(N2CCOCC2)nc(N2CCOCC2)n1", "inhibition": -5}
{"smiles": "CCCC(=O)N/N=C1\\CS(=O)(=O)N(C)c2ccsc21", "inhibition": 1.81}
{"smiles": "CN1c2ccsc2/C(=N/NC(=O)c2c(F)cccc2F)CS1(=O)=O", "inhibition": -25.7}
{"smiles": "Cc1ccc(NC(=O)C2=C(O)c3sccc3N(C)S2(=O)=O)cc1", "inhibition": 18.9}
{"smiles": "Cc1cccc(C(=O)N/N=C2\\CS(=O)(=O)N(C)c3ccsc32)c1", "inhibition": 56.1}
{"smiles": "Cc1ccccc1NC(=O)C1C2C=CC(C3CC23)C1C(=O)O", "note": "(configuration not stated)", "inhibition": -10.4}
{"smiles": "Cc1ccc(NC(=O)c2ccc3snnc3c2)cc1C", "inhibition": -6.47}
{"smiles": "O=C(CCN1CCN(C/C=C/c2ccccc2)CC1)Nc1ccccc1F", "inhibition": -1.04}
{"smiles": "COc1ccc2[nH]c(=O)c(C(=O)O)cc2c1", "inhibition": -0.72}
{"smiles": "O=C(N/N=C/c1ccccn1)c1ccc(NC(=O)c2cccc([N+](=O)[O-])c2)cc1", "inhibition": 7.23}
{"smiles": "O=C(N/N=C/c1ccccn1)c1ccncc1", "inhibition": 75.3}
{"smiles": "O=C(N/N=C/c1ccccn1)c1ccc([N+](=O)[O-])cc1Cl", "inhibition": 74.4}
{"smiles": "O=C(N/N=C/c1ccc2nccnc2c1)c1cccc([N+](=O)[O-])c1", "inhibition": -21.3}
{"smiles": "CCCCC(CCC(=O)Nc1ccn(-c2ccccc2)n1)C(=O)O", "note": "(configuration not stated)", "inhibition": -15.5}
{"smiles": "Cc1nnc(C)n1N", "inhibition": -10.3}
{"smiles": "COc1ccc(NC(=O)CN2CCN(C(=O)C3CCCO3)CC2)c(OC)c1", "note": "(configuration not stated)", "inhibition": -13.5}
{"smiles": "O=C(NC1CCCc2ccccc21)c1ccc(Cl)nc1", "note": "(configuration not stated)", "inhibition": 72.1}
{"smiles": "O=C(NC1CCOc2ccccc21)c1ccccn1", "note": "(configuration not stated)", "inhibition": 75.5}
{"smiles": "O=C(O)c1cc(N/N=C/c2c(O)ccc3ccccc23)ccc1Cl", "inhibition": 0.25}
{"smiles": "COc1ccc2ccccc2c1/C=N/Nc1ccc(Cl)c(C(=O)O)c1", "inhibition": -12.5}
{"smiles": "CC(C)(C)OCC1CO1", "note": "(configuration not stated)", "inhibition": -2.36}
{"smiles": "Cc1ccccc1SCC(=O)Nc1ccc(N2CCOCC2)cc1", "inhibition": 0.16}
{"smiles": "COc1ccccc1Nc1nn2c(=O)c3ccc(C(=O)N4CCC(C)CC4)cc3nc2s1", "inhibition": 33.4}
{"smiles": "COc1nc(OC)nc(Oc2ccc(Cl)cc2[N+](=O)[O-])n1", "inhibition": 2.78}
{"smiles": "COc1ccc(OCCNc2cc(Cl)ccc2[N+](=O)[O-])cc1", "inhibition": -1.86}
{"smiles": "CCc1ccccc1OCCCN1CCCC1", "inhibition": 4.44}
{"smiles": "Cc1cc(-n2cnnn2)ccc1C(C)C", "inhibition": 9.21}
{"smiles": "Nc1cccn2c(-c3ccc(Cl)c(Cl)c3)cnc12", "inhibition": 54.7}
{"smiles": "Cn1c(-c2ccc(Cl)cc2)cnc1N", "inhibition": 52.6}
{"smiles": "COc1ccc(C(C)=O)cc1CSc1nc(C)cc(C)n1", "inhibition": 6.97}
{"smiles": "O=C(O)C(Br)CBr", "note": "(configuration not stated)", "inhibition": 20.6}
{"smiles": "CCCNC(=O)Cn1sc2nc(C)cc(C)c2c1=O", "inhibition": 2.63}
{"smiles": "Cc1cc(C)c2c(=O)n(CC(=O)NC3CCCC3)sc2n1", "inhibition": 6.3}
{"smiles": "Cc1cc(C)c2c(=O)n(CC(=O)N3CCC(N4CCCCC4)CC3)sc2n1", "inhibition": -11.9}
{"smiles": "Cc1c(Cl)cccc1NC(=O)Cn1cc(C(F)(F)F)cc(Cl)c1=O", "inhibition": 3.98}
{"smiles": "Cc1cccc(N2CCN(C(=O)Cn3nc(C)n4cccc4c3=O)CC2C)c1", "note": "(configuration not stated)", "inhibition": -17.1}
{"smiles": "Cc1c(Cl)cccc1NC(=O)Cn1cccc1", "inhibition": 4.11}
